# Source: PubChem BioAssay
# pPAFAH inh – pPAFAH (human) enzyme inhibition. AID 463082. inhibition, % at 3.39 µM. 1.5% of 330,000 active. Q13093. recombinant pPAFAH, FP-rhodamine probe fluorescence polarization;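 active means inhibition above the mean inhibition across the screen plus 3 SD, cut at about 25% in these data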;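 further: inhibitors block binding of the rhodamine activity-based probe so polarization drops; 0% = enzyme with DMSO and 100% = wells lacking pPAFAH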
# Target sequence (Q13093 whole entry, looked up): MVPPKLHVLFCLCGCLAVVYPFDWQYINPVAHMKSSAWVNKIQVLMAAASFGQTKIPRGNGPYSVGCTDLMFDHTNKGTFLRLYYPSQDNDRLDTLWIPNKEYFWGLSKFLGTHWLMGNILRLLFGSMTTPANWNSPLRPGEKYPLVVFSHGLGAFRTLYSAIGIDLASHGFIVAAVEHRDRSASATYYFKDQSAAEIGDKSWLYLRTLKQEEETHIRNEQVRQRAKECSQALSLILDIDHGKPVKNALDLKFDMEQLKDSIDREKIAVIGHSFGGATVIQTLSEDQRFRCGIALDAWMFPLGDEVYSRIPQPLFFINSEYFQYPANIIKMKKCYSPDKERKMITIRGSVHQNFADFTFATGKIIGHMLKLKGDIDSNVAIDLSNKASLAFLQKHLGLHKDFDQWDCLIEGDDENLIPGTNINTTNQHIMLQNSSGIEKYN
# PAFAH1B2 FP inh – blocks human PAF acetylhydrolase 1b catalytic subunit 2. AID 492953. recombinant PAFAH1B2, FP-rhodamine activity probe, fluorescence polarization. inhibition, % at 3.39 µM. P68402. 1.2% of 340,000 active;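 active means inhibition above the mean of all tested compounds plus 3 SD, cut at about 24% in these data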;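 further: 0% = enzyme with DMSO and 100% = wells lacking PAFAH1B2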
# Target sequence (P68402 whole entry, looked up): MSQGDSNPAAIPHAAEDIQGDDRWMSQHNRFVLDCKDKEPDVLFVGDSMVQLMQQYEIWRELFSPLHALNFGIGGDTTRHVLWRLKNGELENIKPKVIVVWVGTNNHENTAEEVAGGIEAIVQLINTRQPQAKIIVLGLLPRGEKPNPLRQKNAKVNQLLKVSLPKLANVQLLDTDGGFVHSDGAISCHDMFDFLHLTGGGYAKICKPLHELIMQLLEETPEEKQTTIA
# PAFAH2 inh – PAFAH2 (human) inhibition | Q99487 | recombinant PAFAH2, FP-rhodamine activity probe, fluorescence polarization | inhibition, % at 3.39 µM | 0.99% of 340,000 active | AID 492956;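 active means inhibition above the mean over all tested compounds plus 3 SD, cut at about 30% in these data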;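 further: inhibitors block probe labeling of enzyme so polarization drops; 0% = enzyme with DMSO and 100% = wells lacking PAFAH2 protein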
# DAGLB inhibitor – diacylglycerol lipase beta (human) inhibition; AID 504411; inhibition, % at 5.17 µM; HEK293T DAGLB membrane lysate, EnzChek fluorogenic substrate; 0.059% of 340,000 active; Q8NCG7; in the data active means inhibition above about 34%;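 further: 0% = enzyme with vehicle and 100% = wells lacking enzyme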
# HTRA1 inh – blocks human HTRA1 serine peptidase; Q92743; recombinant HTRA1, FP-rhodamine activity-based probe, fluorescence polarization; inhibition, % at 5.96 µM; 0.5% of 340,000 active; AID 504803; in the data active means inhibition above about 36%;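 further: 0% = enzyme with DMSO and 100% = wells lacking enzyme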
# PAFAH1B3 inh – blocks human PAF acetylhydrolase 1B catalytic subunit 3. Q15102. recombinant PAFAH1B3, FP-rhodamine probe, fluorescence polarization. inhibition, % at 3.39 µM. 0.28% of 340,000 active;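 active means inhibition above the screen-wide average of all tested compounds plus 3 SD, cut at about 25% in these data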;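 further: 0% = enzyme with DMSO only and 100% = wells lacking PAFAH1B3 protein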
# pPAFAH confirm – confirmation of human plasma PAF acetylhydrolase (pPAFAH) inhibitors | recombinant pPAFAH, FP-Rh probe fluorescence polarization | AID 463230 | shares compounds with pPAFAH inh | inhibition, % at 3.39 µM | 72% of 2,300 active;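 active means mean inhibition of the triplicate above the hit cutoff set for the earlier primary screen, cut at about 25% in these data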;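 further: 0% = enzyme with DMSO and 100% = wells lacking pPAFAH enzyme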
# * marks the source's active call; other numbers are inactive results; . = not tested or not shown; ! = not active in a repeat. Rows were chosen to be rich in hits. Some 2.8% of all compounds tested hit in one or more screens of this group.
SMILES,pPAFAH inh,PAFAH1B2 FP inh,PAFAH2 inh,DAGLB inhibitor,HTRA1 inh,PAFAH1B3 inh,pPAFAH confirm
N#CC1=C(SCC(=O)NC2CC2)NC(=O)C(C#N)C12CCCCC2 (stereo not given),6.4,6.3,2.1,0.3,3.1,-0.3,.
Cc1cc(C(=O)CCl)c(C)n1CCc1ccccc1,53.5*,.,.,.,.,.,3.9
C[C@@H]1CN([C@@H](C)CO)C(=O)CCCn2nncc2CO[C@H]1CN(C)C(=O)c1ccccc1,.,.,.,-0.5,-4.1,.,.
O=C(CSc1nnc(SCc2ccc(Cl)cc2)s1)N/N=C/c1c[nH]c2ccccc12,40.7*,5.1,23.8,3.9,-5.5,4.3,34.5*
C[C@H](CO)N1C[C@H](C)[C@@H](CN(C)C(=O)Nc2ccc(C(F)(F)F)cc2)Oc2ccc(NS(=O)(=O)c3ccccc3)cc2C1=O,76.4*,4.3,1.6,-1.3,-18.8,0.1,68.4*
O=C(O)CCN1C(=O)/C(=C\c2cccc(Oc3ccccc3)c2)SC1=S,35.9*,28.1*,11.7,19.3,-44.0,9.0,17.0
COC(=O)c1ccccc1NC1=C/C(=N\S(=O)(=O)c2ccc(C(=O)O)cc2)c2ccccc2C1=O,37.0*,52.6*,71.8*,18.8,44.9*,70.9*,39.4*
Cc1cc(C)cc(NC(=O)COC(=O)C2CC3C=CC2C3)c1 (stereo not given),.,.,.,-2.9,-6.5,.,.
CCOC(=O)N1CCN(S(=O)(=O)N2CCCC(C(=O)NCCCN3CCCCC3CC)C2)CC1 (stereo not given),2.3,-6.9,-3.9,2.6,2.7,2.4,.
C=Cc1c(C)c2cc3[nH]c(cc4nc(cc5nc(cc1[nH]2)C(C)=C5CCC(=O)O)C(CCC(=O)O)=C4C)c(C)c3C=C,97.2*,-0.3,60.4*!,3.9,68.8*,39.9*!,51.1*
O=C(NNc1c2ccccc2nc2ccccc12)c1ccccc1Cl,18.1,2.1,-2.3,21.0,1.2,8.6,.
N#Cc1sc2nc(-c3ccccc3)cc(-c3ccco3)c2c1N,42.6*,4.5,23.4,8.8,42.7*,34.1*,14.6
COc1cc(C(=O)N/N=C/c2ccc(OC)c(CN3CCN(c4ccc(F)cc4)CC3)c2)ccc1O,5.8,-0.1,-3.4,2.7,-6.6,0.5,.
O=C1C=C(Nc2ccccc2)C(=O)c2ccccc21,3.3,3.3,-0.9,25.9,16.6,4.3,.
COc1ccc(C(=O)NCCSc2ccc(C)cc2)cc1,-4.4,15.4,0.4,-10.1,-4.2,5.4,.
O=C1/C(=C/c2ccco2)SC(=S)N1C1CCS(=O)(=O)C1 (stereo not given),57.3*,-4.5,4.4,2.1,14.1,9.0,-0.3
O=C(c1ccc(=O)[nH]c1)N1CCCc2ccccc21,-3.3,-1.9,0.9,-3.5,-0.8,3.6,.
Oc1ccc2ccccc2c1CNc1ccccn1,5.1,15.0,-1.0,1.6,-6.6,0.0,.
CCOC(=O)c1cnc2c(c(C)nn2CC)c1NCCN1CCOCC1,0.6,-0.4,-6.2,-0.2,4.5,2.9,.
CCCc1cnc(N2CCN(C(=O)c3ccc(OC)cc3)CC2)nc1,5.5,7.5,-4.4,-9.6,-0.3,10.7,.
Nc1ccc2nc(-c3cccc(-c4nc5ccc(N)cc5[nH]4)n3)[nH]c2c1,35.1*,32.2*,12.5,3.1,5.4,29.7*,53.7*
COC(CNC(=O)c1ccc2c(c1)ncn2-c1cccc(C)c1)OC,3.7,2.9,0.8,-1.2,0.0,3.5,.
CCc1cc(C(=O)Cc2ccc(F)cc2)c(O)cc1O,-9.2,10.1,-5.6,-4.2,-14.5,-3.0,.
O=c1c2ccccc2nc(/C=C/c2cc(Br)ccc2O)n1CCCO,0.4,6.1,4.7,-1.5,-27.2,11.1,.
O=C(O)c1cccc(-c2ccc(/C=N/Nc3ccc([N+](=O)[O-])cc3)o2)c1,41.7*,0.9,5.4,-6.7,4.2,2.0,27.9*
SMILES,pPAFAH inh,PAFAH1B2 FP inh,PAFAH2 inh,DAGLB inhibitor,HTRA1 inh,PAFAH1B3 inh,pPAFAH confirm
CC(=O)N1CCN(c2ccc(Nc3nc(C)nc4c3oc3ccccc34)cc2)CC1,39.6*,5.8,2.3,-0.3,8.4,2.1,34.2*
C/C(=N\NC(=O)c1ccccc1O)C1C(=O)c2ccccc2C1=O,48.8*,23.0,30.3*,24.1,30.3,27.8*,39.7*
CSc1ncccc1C(=O)OCC(=O)NC1CCC(C)CC1 (stereo not given),51.9*,0.9,36.4*,-1.7,3.6,7.5,-0.1
COc1cc(CC(=O)NCC2CCCCC2)cc(OC)c1OC,10.0,2.4,4.5,-7.4,2.5,8.9,.
CCn1c2ccccc2c2cc(NC(=O)CN(C)CC(=O)Nc3ccc(N4CCOCC4)cc3)ccc21,38.2*,4.8,1.1,5.1,20.2,4.4,38.9*
Cc1ccc(NS(=O)(=O)c2cccc(C(=O)NCC3(N(C)C)CCCCC3)c2)cc1,60.0*,8.3,5.8,0.9,-9.7,10.6,53.4*
CCOc1ccc(-c2ccc(/C=C3/C(=N)N4C(C)=CSC4=NC3=O)o2)c([N+](=O)[O-])c1,45.0*,4.5,18.5,14.8,3.1,4.5,37.1*
O=S(=O)(Nc1ccc2c(c1)nc1n2CCN(Cc2ccccc2)C1)c1ccc(F)cc1,35.5*,6.2,-3.4,1.0,-11.4,3.2,12.4
O=C(NC1=C(Nc2ccc(Cl)cc2)C(=O)c2ccccc2C1=O)c1ccccc1,4.8,7.2,7.8,20.0,19.3,14.7,.
CCCSc1nc(O)c(C2OC(=O)c3c2ccc(OC)c3OC)c(=O)n1C (stereo not given),-1.7,0.1,1.2,2.1,3.7,0.4,.
O=C(Nc1ccc2c(c1)nc1n2CCN(Cc2ccccc2)C1)NC1CCCCC1,7.6,2.9,-4.9,1.1,-2.6,-4.7,.
Cc1c(O)ccc(/C=N/Nc2nc(-c3cccnc3)nc3ccccc23)c1O,42.3*,10.8,-15.8,2.4,0.9,30.2*,45.6*
NS(=O)(=O)c1ccc(NC(=O)COC(=O)c2ncc(Cl)c(Cl)c2Cl)cc1,-0.1,4.9,16.9,-0.2,-10.0,14.3,.
O=C(O)c1ccc(-c2ccc(/C=N/Nc3ccc([N+](=O)[O-])cc3)o2)cc1,46.7*,5.9,10.4,-7.6,-2.6,10.4,38.5*
N#Cc1c(NC(=O)c2ccccc2Cl)n(Cc2ccccc2)c2nc3ccccc3nc12,38.4*,53.1*,64.3*,7.7,-25.8,63.3*,34.8*
O=C(Oc1ccnc2cc(Cl)ccc12)N1CCOCC1,39.6*,-3.4,28.5,4.1,11.8,-0.8,37.2*
CCN(C(=O)C(C)N1C(=O)/C(=C/c2ccco2)SC1=S)C1CCS(=O)(=O)C1 (stereo not given),44.4*,0.1,0.0,2.1,23.4,8.5,6.9
COc1cccc(OC)c1C(=O)OCC(=O)NCCCc1ccccc1,6.3,9.3,2.3,-2.5,-2.8,-2.5,.
